D1 potentiator = human D1 dopamine receptor positive modulation | potentiation, % at 10 µM | P21728 | 360,000 compounds, 0.036% hits | HEK293 TREx D1 cells, calcium flux, dopamine EC20 potentiation | AID 504651; in the data active = potentiation above about 30%; also: 0% is about no effect
D1 agonist = agonists of human D1 dopamine receptor. P21728. HEK293 T-REx D1 cells, calcium flux, agonist mode. activation, % at 2 µM. 360,000 compounds, 1% hits; also: 0% is about no effect
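Inducible HEK293 T-REx D1 cells, force-coupled to calcium signalling, were plated at 4000 cells/well with tetracycline and held overnight at 30 C. After no-wash calcium dye loading, compound-evoked calcium rise over 180 s flagged agonists.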
TRHR enhancer = TRH receptor (human) allosteric enhancement; P34981; TRHR cells, fluo-8 calcium fluorescence, EC20 TRH enhancement; enhancement, % at 2 µM; 360,000 compounds, 0.66% hits; in the data active = enhancement above about 30%; also: 0% is about no effect
Target sequence (P34981 whole entry, looked up): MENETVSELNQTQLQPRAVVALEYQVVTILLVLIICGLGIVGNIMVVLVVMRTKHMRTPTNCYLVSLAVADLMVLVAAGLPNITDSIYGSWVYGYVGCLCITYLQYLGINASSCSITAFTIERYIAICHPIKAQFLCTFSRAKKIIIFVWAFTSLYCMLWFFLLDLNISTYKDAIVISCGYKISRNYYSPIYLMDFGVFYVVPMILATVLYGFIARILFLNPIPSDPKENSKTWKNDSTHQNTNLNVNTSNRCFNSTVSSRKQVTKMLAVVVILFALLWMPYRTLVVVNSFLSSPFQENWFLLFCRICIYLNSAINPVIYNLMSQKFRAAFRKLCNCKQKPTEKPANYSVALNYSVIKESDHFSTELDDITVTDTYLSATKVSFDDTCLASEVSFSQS
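TRHR-expressing cells loaded with fluo-8 calcium dye were read kinetically (ex 480/em 530) during compound addition, then stimulated with an EC20 of TRH (10 nM final). Enhancement of the Gq-mediated intracellular calcium response was scored.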
TRHR agonist = activates the human TRH receptor | P34981 | TRHR cells, calcium flux fluo-8, FDSS agonist mode | activation, % at 2 µM | 360,000 compounds, 0.18% hits | AID 493084; also: 0% is about no effect
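In this calcium-flux screen, cells bearing human TRHR are dye-loaded with fluo-8, baselined for 10 cycles, then exposed to library compounds; positive kinetic calcium responses during the agonist phase mark hits, with TRH as control.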
D1 antagonist = blocks dopamine activation of the human D1 receptor; P21728; HEK293 TREx D1 cells, calcium flux, dopamine EC80; stronger effect = lower value; activity change, negative = inhibition, % at 10 µM; 360,000 compounds, 3.2% hits; AID 504652; in the data active = activity change below about -30%; also: % is scaled to controls: 0 for no effect and ±100 for the full control effect
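Compound effects on dopamine-evoked calcium signalling were measured in tetracycline-induced HEK293 Trex D1 cells. Dopamine at EC80 followed a 180 s compound pre-read, and fluorescence was tracked kinetically for 180 s more.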
Numbers without * were called inactive; . = no result shown; ! = not confirmed by another sample. Hits are enriched below; roughly 4.6% of the tested compounds scored in any of these assays. Rule as the data show it, unless noted: active = activation above about 30%; inactive = the rest.

SMILES | D1 potentiator | D1 agonist | TRHR enhancer | TRHR agonist | D1 antagonist
Cc1cc(C)c(NC(=O)C2CCCN2C)c(C)c1 (stereo unspecified) | -10 | 2 | -6 | 1 | -35*
CC1CCN(C(=O)N2c3ccccc3Sc3ccccc32)CC1 | 3 | 3 | 13 | 1 | 22
CCSc1nnc(NC(=O)NCC(F)(F)F)s1 | -4 | 1 | 34* | 0 | -6
C1CCN(Cc2nnnn2CC2CCCO2)CC1 (stereo unspecified) | -1 | 2 | -5 | 0 | 6
CCOC(=O)N1CCN(C(=O)c2c[nH]c3ccc(S(=O)(=O)N(C)c4ccc(OCC)cc4)cc3c2=O)CC1 | -19 | 2 | 24 | 0 | -89*
Cc1cc(OCC(=O)OCC(=O)N2CCc3ccccc3C2)ccc1Cl | -8 | 13 | -1 | 0 | -43*
Cc1ccc(NC(=O)c2oc3ccc(S(=O)(=O)N4CCCCC4)cc3c2C)cc1C | -1 | -2 | -3 | 0 | -31*
CCc1ccc(N=C2NC(=O)/C(=C/c3cc(OC)c(O)c(OC)c3)S2)cc1 | -2 | 21 | 8 | 19 | 1
CSc1nc2c(c(=O)[nH]c(=O)n2C)n1Cc1ccccc1 | 1 | 5 | 31* | 0 | 2
COc1ccc(-c2noc(COc3ccc(Br)cc3C)n2)cc1OC | -1 | 33* | 28 | 0 | 2
CC(=O)Nc1ccc(-c2ccc(NC(C)=O)c(O)c2)cc1O | -7 | 0 | -4 | 1 | -32*
Cc1ccc(OCc2cc(C(=O)N3CCC(Oc4cccnc4)CC3)no2)cc1C | -8 | 14 | 0 | 0 | -8
CC(C)OC(=O)c1ccc(Cn2nnc3sc4c(c3c2=O)CCCC4)cc1 | -1 | 2 | -14 | 0 | 0
CC(CCc1ccccc1)NC(=O)CCc1cn(C)c2ccccc12 (stereo unspecified) | -1 | 0 | 1 | -1 | -44*
O=C(CCC(=O)N1CCN(c2ccccc2F)CC1)N1CCN(c2ccc(F)cc2)CC1 | -1 | 4 | 1 | 0 | -14
Cc1ccc(C(=O)COC(=O)CN2C(=O)C3C4CCC(C4)C3C2=O)cc1[N+](=O)[O-] (stereo unspecified) | -3 | 8 | -3 | 0 | -24
CC1CCN(C(=O)Cn2c(=O)oc3cc(S(=O)(=O)N4CCCCC4)ccc32)CC1 | 48*! | 2 | 0 | 0 | -10
COc1ccc(NC(=S)Nc2ccc3nccnc3c2)cc1 | -5 | 3 | 5 | 1 | -34*
CC(C)NC(=O)CC(c1ccccc1)c1cc(Br)ccc1O (stereo unspecified) | 2 | 44* | 8 | -1 | 5
O=C(NCCCN1CCN(c2ccccc2F)CC1)c1ccc2nc(Cc3ccccc3)oc2c1 | -4 | 26 | 0 | 1 | -49*
O=C(NCC(c1ccco1)N1CCCCC1)c1ccc(OCc2ccccc2)cc1 (stereo unspecified) | -5 | 4 | 3 | -1 | -27
CC(=O)Oc1ccccc1C(=O)Oc1ccccc1C(=O)O | -1 | 0 | -5 | 0 | 26
Cc1ccc(S(=O)(=O)N2CCN(C)CC2)cc1-c1nnc2c3ccccc3c(C)nn12 | 1 | 0 | -3 | -1 | -33*
CCCc1cc(=O)[nH]c(SCC(=O)c2[nH]c(C)c(C(=O)OCC)c2C)n1 | -4 | 0 | 31* | 0 | 10
O=C(Nc1ccccc1)c1cccc(S(=O)(=O)NCc2ccco2)c1 | 0 | 4 | 2 | 0 | -12
SMILES | D1 potentiator | D1 agonist | TRHR enhancer | TRHR agonist | D1 antagonist
Cc1cccc(C)c1Nc1c(-c2ccccn2)nc2c(C)cccn12 | -2 | 5 | -2 | 0 | -48*
COc1cc(NS(=O)(=O)c2ccc3[nH]c(=O)oc3c2)cc(OC)c1 | -1 | 1 | -5 | 1 | 3
COc1cc(/C=C2\SC(=Nc3ccc(Cl)c(C(=O)O)c3)NC2=O)c(Br)c(Br)c1O | 21 | 324* | 93* | 212* | 36
Oc1ccccc1CNc1nc2ccccc2n1CCN1CCCCC1 | 4 | 3 | 6 | -1 | 4
Cc1sc2ncnc(NCC3CCCO3)c2c1C (stereo unspecified) | -5 | 12 | 2 | 0 | -30*
O=C(Nc1ccc(Br)cn1)c1ccc(COc2c(F)c(F)cc(F)c2F)o1 | . | 32* | 10 | 1 | -6
COc1ccccc1Cn1c(-c2ccccc2OC)nc2ccccc21 | 1 | -1 | 37* | 0 | 7
COc1ccc(C=O)cc1Cn1cnc2c(cnn2C)c1=O | 1 | 1 | 4 | 1 | -36*
Cc1ccc(S(=O)(=O)N(C)Cc2ccc(C(=O)N/N=C3\CC(=O)CC(C)(C)C3)cc2)cc1 | -4 | -1 | -1 | 0 | -42*
Cn1nc(C(=O)NCc2ccccc2)cc1C(=O)NCc1ccccc1 | -3 | 8 | 14 | -4 | 2
Cc1cccc(NC(=O)Cc2coc3ccc4ccccc4c23)n1 | 9 | -1 | 4 | 0 | 9
CCc1ccccc1NC(=O)C1=CC(c2ccc(OC)c(OC)c2)=NS(=O)(=O)N1C | -2 | 35*! | 3 | 0 | -12
O=C(Cn1c(=O)oc2cc(S(=O)(=O)N3CCCC3)ccc21)N1CCc2ccccc2C1 | . | 6 | -11 | 0 | -1
c1ccc(-n2ncc3c(NCCN4CCCCC4)ncnc32)cc1 | -3 | 5 | 3 | 1 | 1
Cn1c(=O)c([N+](=O)[O-])c(NCCc2ccccc2)c2ccccc21 | 2 | 1 | -5 | 0 | 17
Cc1c(C(=O)Nc2c(C)n(C)n(-c3ccccc3)c2=O)oc2ccccc12 | 0 | 1 | -7 | 1 | -5
O=C(O)Cc1ccc(NS(=O)(=O)c2ccccc2Cl)cc1 | -10 | 4 | 4 | 1 | 8
CCCCNC(=O)CSC1=Nc2ccccc2C2=NC(CCC(=O)NCc3ccccc3OC)C(=O)N12 (stereo unspecified) | -2 | 0 | 2 | 0 | 2
O=C(CNS(=O)(=O)c1ccccc1F)NNC(=O)c1ccc(Br)cc1 | 0 | 3 | 32* | 0 | -1
Cc1cc(C)cc(CSc2ccc(S(=O)(=O)N3CCCC3)cn2)c1 | -5 | 9 | -7 | 1 | -4
COc1cnc(-c2ccccc2)nc1OC | 12 | 1 | 3 | -1 | 0
O=C(Nc1ccc(Cl)cc1)NC1CCCCC1 | -5 | 9 | 5 | 2 | -18
O=[N+]([O-])c1cccc(-c2ccc(C(=S)N3CCOCC3)o2)c1 | -2 | 0 | 4 | 0 | -35*
